Source: PubChem BioAssay (NCI)
The panel holds about 83,000 compounds, 20% with a hit somewhere; the sample as a whole holds those more often.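 Testing used 96-well plates and a 48-hour single-concentration exposure. Example: -40 means 40% of the starting cells died.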 A number with no mark means an inactive call. Active and inactive are the calls of the source. Rule for the calls: active = growth percent below 10; inactive = the rest.

test system: IGROV1 ovarian; experiment: NCI-60 one-dose screen, 48 h (100 = growth as untreated, 0 = no growth, -100 = all killed); settings: 10 µM

| Compound | growth |
| --- | --- |
| COc1cccc(/C=C2\N=C(C)N(CCc3ccc(S(N)(=O)=O)cc3)C2=O)c1 | 103% |
| CN(C)c1ccc(/C=C/C(=O)c2ccc(NC(=O)CN3C(=O)NC(C)(c4ccccc4)C3=O)cc2)cc1 (stereo unspecified) | 86.7% |
| O=C(O)CCCCCCCCCCN1C(=O)/C(=C/c2cnc(-c3ccccc3)s2)SC1=S | 95% |
| COc1ccc(-c2ccc(/C=N/NC(=O)c3[nH]c4ccc(Br)cc4c3-c3ccccc3)s2)cc1 | 110% |
| O=C1N/C(=N\c2nccs2)S/C1=C\c1cccs1 | 31.5% |
| O=C(CNc1nc(-c2ccccc2)cs1)Nc1ccccc1 | -7.7% (active) |
| COc1cc2c3c(n(CCCNC(C)C)c(=O)c2cc1OC)-c1nc2c(cc1C3=O)OCO2 | 40.8% |
| Cc1cccc(-c2nc(Nc3ccccc3C(=O)O)c3ccccc3n2)c1 | 59.2% |
| Oc1ccc(/C=C2\CCCc3cc4ccc(O)cc4[o+]c32)c(O)c1 | 21.4% |
| N#Cc1ccc(-c2nn(-c3ccc(C(=O)O)cc3)cc2CNc2ccc(Cl)cc2)cc1 | 91.5% |
| COc1ccc2nc(Cl)c(-c3cc(-c4ccccc4)nc(=S)[nH]3)cc2c1 | 79% |
| Cc1ccc(NC(=O)c2ccc(-n3c(=O)[nH]c4ccccc4c3=O)cc2)cc1 | 103% |
| Nc1nc(Nc2ccc(Cl)cc2)n(Cc2cccc(Br)c2)n1 | -5.03% (active) |
| O=C(CN1CCN(c2ncnc3c2cnn3-c2ccccc2)CC1)Nc1nncs1 | -41.8% (active) |
| O=c1c2ccccc2nc(COc2ccccc2)n1/N=C/c1ccc(N2CCOCC2)cc1 | 56.9% |
| Cn1c(O)c(N=Nc2nc(-c3cc4ccccc4oc3=O)cs2)c2cc(Br)ccc21 | 64.2% |
| O=c1nc(-c2ccccc2)cc(-c2cc3ccccc3nc2Cl)[nH]1 | 56.8% |
| C/C(=N\NC(N)=S)c1ccc(Nc2nc(SC(C)C)nc(-c3ccccc3)c2C#N)cc1 | 81.3% |
| COc1ccc(/C=C/C(=O)c2ccc(N3CCN(C)CC3)cc2)c(C(F)(F)F)c1 | 55% |
| Nc1n[nH]c2cccc(C#Cc3cccc(NC(=O)Nc4cc(C(F)(F)F)cc(C(F)(F)F)c4)c3)c12 | -66% (active) |
| O=C(Nc1ccc(Cl)c([N+](=O)[O-])c1)Nc1ccc(Cl)c([N+](=O)[O-])c1 | 15.3% |
| O=C(Nc1nc2ccc([N+](=O)[O-])cc2s1)Nc1cc(Cl)ccc1I | 13.8% |
| O=C1CCC(N2Cc3cc(NC(=O)COc4ccccc4)ccc3C2=O)C(=O)N1 (stereo unspecified) | 45.8% |
| O=C(c1ccc(-n2c(=O)[nH]c3ccccc3c2=O)cc1)N1CCOCC1 | 104% |
| CN1CCc2c(sc3ncnc(N/N=C/c4cn(-c5ccccc5)nc4-c4ccc(Cl)cc4)c23)C1 | 1.89% (active) |
| C=CC(=O)Nc1ccc(C(=O)/C=C/c2ccc(N(C)CCF)cc2)c(O)c1 | -53.5% (active) |

test system: OVCAR-3 ovarian; experiment: as above; settings: 10 µM

| Compound | growth |
| --- | --- |
| Cc1ccc(F)cc1N/C=c1\s/c(=C(\C#N)C(=O)Nc2ccccc2)n(-c2ccccc2)c1=O | 99% |
| COc1ccc([C@H]2C(C(=O)c3ccc(Cl)cc3)C3(N[C@@H]2c2ccccc2)C(=O)Nc2ccc(Cl)cc23)cc1 (stereo partly specified) | -10.8% (active) |
| O=C1Nc2cc(-c3ccc(NC(=O)c4cccc([N+](=O)[O-])c4)cc3)ccc2/C1=C/c1ccc[nH]1 | 99.4% |
| CCCn1c(=O)c2[nH]c(-c3ccc(OCc4nc5ccc(F)cc5[nH]4)cc3)nc2n(CCC)c1=O | 5.45% (active) |
| CCCS(=O)(=O)c1oc(-c2ccc(F)cc2)nc1S(=O)(=O)c1ccc(F)cc1 | -96% (active) |
| O=C(CSc1nnc(-c2c[nH]c3ccccc23)n1-c1ccccc1)Nc1ccc(C(=O)/C=C/c2ccc(Br)cc2)cc1 | 81% |
| CCOC(=O)C1=C(N)N(c2ccc(Cl)cc2)C2=C(C(=O)CC(C)(C)C2)C1c1ccc(N2CCOCC2)cc1 (stereo unspecified) | 102% |
| COc1ccc2[nH]cc(/C=N/Nc3ccc(Br)cn3)c2c1 | 31.1% |
| O/N=C(\CSc1nnc(-c2c[nH]c3ccccc23)n1-c1ccccc1)c1ccc(Cl)cc1 | 34.2% |
| COc1ccc2[nH]c(O)c(N=NC(=O)COc3ccc(NC(=O)Nc4ccc(Cl)c(Cl)c4)cc3)c2c1 | -44.5% (active) |
| C=C1CC[C@H](C(=C)C)[C@H]2C=C(C)C(=O)C3=C(C(=O)[C@@](C)(O)C3)[C@H]12 | -41.7% (active) |
| O=S(=O)(Nc1ncccn1)c1ccc(-n2c(-c3ccccc3)nc(-c3ccccc3)c2-c2ccccc2)cc1 | 113% |
| COc1cccc(/C=C2\N=C(C)N(CCc3ccc(S(N)(=O)=O)cc3)C2=O)c1 | 113% |
| CN(C)c1ccc(/C=C/C(=O)c2ccc(NC(=O)CN3C(=O)NC(C)(c4ccccc4)C3=O)cc2)cc1 (stereo unspecified) | 61.7% |
| O=C(O)CCCCCCCCCCN1C(=O)/C(=C/c2cnc(-c3ccccc3)s2)SC1=S | 102% |
| COc1ccc(-c2ccc(/C=N/NC(=O)c3[nH]c4ccc(Br)cc4c3-c3ccccc3)s2)cc1 | 97.5% |
| O=C1N/C(=N\c2nccs2)S/C1=C\c1cccs1 | 44.2% |
| COc1cc2c3c(n(CCCNC(C)C)c(=O)c2cc1OC)-c1nc2c(cc1C3=O)OCO2 | -97.4% (active) |

| Compound | growth |
| --- | --- |
| Cc1cccc(-c2nc(Nc3ccccc3C(=O)O)c3ccccc3n2)c1 | 34.1% |
| Oc1ccc(/C=C2\CCCc3cc4ccc(O)cc4[o+]c32)c(O)c1 | -45.1% (active) |
| N#Cc1ccc(-c2nn(-c3ccc(C(=O)O)cc3)cc2CNc2ccc(Cl)cc2)cc1 | 70.3% |
| Cc1ccc(NC(=O)c2ccc(-n3c(=O)[nH]c4ccccc4c3=O)cc2)cc1 | 90.5% |
| O=C(CN1CCN(c2ncnc3c2cnn3-c2ccccc2)CC1)Nc1nncs1 | -55.6% (active) |
| O=c1c2ccccc2nc(COc2ccccc2)n1/N=C/c1ccc(N2CCOCC2)cc1 | 85.2% |
| Cn1c(O)c(N=Nc2nc(-c3cc4ccccc4oc3=O)cs2)c2cc(Br)ccc21 | 96.4% |
| O=c1nc(-c2ccccc2)cc(-c2cc3ccccc3nc2Cl)[nH]1 | 8.83% (active) |
| C/C(=N\NC(N)=S)c1ccc(Nc2nc(SC(C)C)nc(-c3ccccc3)c2C#N)cc1 | 67.3% |
| COc1ccc(/C=C/C(=O)c2ccc(N3CCN(C)CC3)cc2)c(C(F)(F)F)c1 | 46.9% |
| Nc1n[nH]c2cccc(C#Cc3cccc(NC(=O)Nc4cc(C(F)(F)F)cc(C(F)(F)F)c4)c3)c12 | -20.4% (active) |
| O=C(Nc1ccc(Cl)c([N+](=O)[O-])c1)Nc1ccc(Cl)c([N+](=O)[O-])c1 | 9.61% (active) |
| O=C(Nc1nc2ccc([N+](=O)[O-])cc2s1)Nc1cc(Cl)ccc1I | -21.2% (active) |
| O=C1CCC(N2Cc3cc(NC(=O)COc4ccccc4)ccc3C2=O)C(=O)N1 (stereo unspecified) | 85.8% |
| O=C(c1ccc(-n2c(=O)[nH]c3ccccc3c2=O)cc1)N1CCOCC1 | 108% |
| CN1CCc2c(sc3ncnc(N/N=C/c4cn(-c5ccccc5)nc4-c4ccc(Cl)cc4)c23)C1 | -17.2% (active) |
| C=CC(=O)Nc1ccc(C(=O)/C=C/c2ccc(N(C)CCF)cc2)c(O)c1 | -69% (active) |
